High-throughput results from PubChem.
Rows were chosen to be rich in hits. Some 0.55% of all compounds tested hit in one or more screens of this group.
GLP1R cytotox: cytotoxicity counter-screen for GLP-1 receptor inverse agonists; Potency, µM (series often up to 38.3 µM), without a hit: at the highest dose activity change, negative = inhibition, actives largely listed as inhibitors; 410,000 compounds, 0.13% hits; HEK293 cAMP-luciferase reporter cells, luminescence, 24 h;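 also: loss of luciferase light is scored as toxicity; % is scaled to controls: 0 for no effect and ±100 for the full control effect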
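Compound-treated cells are incubated 24 hr at 37 deg C under 5% CO2 after a 12 hour attachment period, then luciferase detection reagent is added and luminescence is measured following 12 min at room temperature; lowered signal indicates toxicity.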
USP1-UAF1 inh: USP1/UAF1 (human) deubiquitinase inhibition; 390,000 compounds, 0.23% hits; recombinant USP1/UAF1, Ub-Rhodamine cleavage fluorescence; Potency, µM (top dose mostly 57.1 µM), for the others: top-dose activity change, negative = inhibition, most hits filed as inhibitors; O94782; also: % is scaled to controls: 0 for no effect and ±100 for the full control effect; nearly all actives have a fitted effect of over 60% in size
Target sequence (O94782 whole entry, looked up): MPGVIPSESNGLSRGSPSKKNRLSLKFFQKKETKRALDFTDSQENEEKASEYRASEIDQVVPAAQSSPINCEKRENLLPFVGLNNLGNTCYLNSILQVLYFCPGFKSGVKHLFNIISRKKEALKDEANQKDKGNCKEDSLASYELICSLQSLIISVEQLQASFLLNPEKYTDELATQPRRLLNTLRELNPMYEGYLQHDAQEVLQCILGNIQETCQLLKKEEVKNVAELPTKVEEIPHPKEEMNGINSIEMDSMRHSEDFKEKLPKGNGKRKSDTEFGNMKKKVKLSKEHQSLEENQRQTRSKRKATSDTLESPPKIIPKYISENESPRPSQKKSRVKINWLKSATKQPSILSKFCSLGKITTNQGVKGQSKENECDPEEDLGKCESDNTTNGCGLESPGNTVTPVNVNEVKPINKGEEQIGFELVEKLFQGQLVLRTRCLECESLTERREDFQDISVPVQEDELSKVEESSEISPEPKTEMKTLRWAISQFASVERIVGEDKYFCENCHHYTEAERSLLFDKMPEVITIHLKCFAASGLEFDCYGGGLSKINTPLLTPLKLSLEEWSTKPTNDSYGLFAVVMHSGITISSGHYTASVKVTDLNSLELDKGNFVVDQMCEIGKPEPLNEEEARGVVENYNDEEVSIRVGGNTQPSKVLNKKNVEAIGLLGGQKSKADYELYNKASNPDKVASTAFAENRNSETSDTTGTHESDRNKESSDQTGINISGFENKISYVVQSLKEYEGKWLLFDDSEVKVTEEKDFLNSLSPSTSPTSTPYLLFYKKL
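Step one: compound is pinned into 1nM USP1/UAF1 in HEPES pH 7.8 buffer with TCEP. Step two: 15 min room-temperature incubation. Step three: Ub-Rho (150nM final) starts cleavage, tracked by fluorescence over six one-minute reads.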
EPAC2 ag: activates human EPAC2 exchange factor | Q8WZA2 | EPAC2 activation, biochemical qHTS; response scale: 100% = 6.5 mM cAMP response | Potency, µM (series often up to 154 µM), without a hit: at the top dose activation, most hits filed as activators | 360,000 compounds, 0.079% hits; also: nearly all actives have a fitted effect of over 50% in size
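Guanine nucleotide exchange by EPAC2 is measured as reduced fluorescence of BODIPY-GDP once it is released from 250 nM Rap1B. Plates are read kinetically for 30 min at room temperature; results are scaled to 6.5 mM cAMP.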
EPAC1 agonist: agonists of human EPAC1; 360,000 compounds, 0.073% hits; Potency, µM (titrated, usually from 154 µM), without a hit: at the top dose activation, usual class: activators; O95398; AID 720707; EPAC1 agonist qHTS, biochemical assay; response scale: 100% = response to 6.5 mM cAMP; also: nearly all actives have a fitted effect of over 60% in size
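Normalized to 6.5 mM cAMP, activity reflects EPAC1-catalysed release of BODIPY-GDP from Rap1B, followed kinetically over 30 min at 480 nm excitation, 540 nm emission. Reaction contained 100 nM EPAC1, 250 nM Rap1B-BODIPY-GDP, 50 uM GDP.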
EPAC1 antagonist: antagonists of human EPAC1; O95398; EPAC1 GEF assay, Rap1b-BODIPY-GDP exchange fluorescence; AID 720709; 360,000 compounds, 0.14% hits; Potency, µM (series often up to 115 µM), for the others: at the top dose activity change, negative = inhibition, most hits filed as inhibitors;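 also: plate controls were vehicle for no effect and positive control for full effect; nearly all actives have a fitted effect of over 50% in size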
EPAC2 antagonist: EPAC2 (human) antagonism; EPAC2 GEF exchange of Rap1B-BODIPY-GDP, fluorescence; Q8WZA2; 360,000 compounds, 0.18% hits; Potency, µM (titrated, usually from 114 µM), without a hit: top-dose activity, negative = inhibition, most hits filed as inhibitors; also: % is scaled to controls: 0 for no effect and ±100 for the full control effect; nearly all actives have a fitted effect of over 45% in size
* = called active by the depositor; i = inactive; ? = inconclusive; nt = not tested or not shown; [ ] = dose if it differs, or a comment. Calls follow the shape of the dose curve; as a rule, active = well fitted curve in the direction sought with a large enough effect; inconclusive = small, poorly fitted or top-dose-only effect, or another doubt; inactive = no such curve, though single readings can be large; an effect the other way counts as inactive or inconclusive. Potency is read from the fitted curve at half-maximal effect.

SMILES	GLP1R cytotox	USP1-UAF1 inh	EPAC2 ag	EPAC1 agonist	EPAC1 antagonist	EPAC2 antagonist
O=C1C=CC(O)C2(CO)OC12 (stereo not given)	?	-26.5%	3.3%	6.0%	17.6%	2.2%
CN(CCC#N)C(=O)COC(=O)c1c2c(nc3ccccc13)/C(=C\c1ccco1)CC2	340.8%	?	-1.8%	2.2%	?	-6.8%
CCOP(=O)(Nc1ccc2c(c1)C(=NNC(N)=S)c1ccccc1-2)OCC	12.6µM*	-15.5%	10.2%	4.1%	?	-0.7%
COc1ccc(C2Nc3cc(OC)ccc3-n3cccc32)cc1 (stereo not given)	181.4%	-18.5%	11.3%	2.7%	12.0%	2.2%
O=c1[nH]c(=S)[nH]c(O)c1N=Nc1ccc2c(c1)OCCO2	?	?	-13.6%	1.3%	-6.8%	-9.7%
O=c1[nH]c(=S)n(-c2ccccc2F)c(O)c1C=Nc1ccc(N2CCOCC2)cc1	-4.5%	25.1µM*	?	56.2µM*	88.2%	92.7%
O=C(Nc1ccccc1)NN(C(=O)CCl)c1ccccc1	?	?	-2.6%	1.2%	-29.1%	-6.9%
CCCCNc1cc(C)nc(NCc2ccccc2)n1	11.2µM*	0.4%	8.0%	17.1%	-0.6%	-0.1%
COC1C(OC(=O)c2ccc(C)[nH]2)C(O)C(Oc2ccc3c(O)c(NC(=O)c4ccc(O)c(CC=C(C)C)c4)c(=O)oc3c2Cl)OC1(C)C (stereo not given)	?	-7.3%	-2.4%	-11.4%	39.8µM*	-15.5%
CN(CC(=O)Nc1ccc(F)cc1)C(=O)COC(=O)c1ccc(-c2ccccc2)cc1	?	-8.7%	-1.3%	-11.6%	-11.8%	2.3%
CCCCNc1ccc2c3c(cccc13)C(=O)N(CCCC)C2=O	410.7%	25.1µM*	100µM*	79.4µM*	250.4%	183.3%
Cc1nn(C)c(C)c1N1C(=O)c2cccc3c(N)ccc(c23)C1=O	i	25.1µM*	100µM*	100µM*	93.9%	373.7%
Cc1cccc(/C=C(\c2nc3ccccc3[nH]2)S(=O)(=O)c2ccccc2)c1	8.91µM*	?	-10.9%	-13.6%	-18.5%	-9.1%
O=P(Oc1ccccc1)(Oc1ccccc1)N1CCOCC1	-0.7%	-13.8%	4.6%	-1.3%	3.0%	21.1%
Cc1ccc(/C=C/C(=O)c2ccccc(=O)c2O)c(C)c1	?	?	11.5%	8.5%	?	-4.2%
